The text below walks through data of ChEMBL document CHEMBL3988442, “University of Dundee, Small-Polar-MMV Screening Library” (2021).

For some of these results: Measured potencies and affinities stand elsewhere.

What all share (set-up): scale not given: direction of the effect not stated beside the values
In experiment [1] the target is Protein translocase subunit SecA (Escherichia coli (strain K12)) (UniProt P10408). The experiment is described as follows: Assay to Identify E. coli SecA ATPase Inhibitors. It counts as functional. The settings on record: 30 µM.
Experiment [2] has as its target T1, Ubiquitin-activating enzyme e1, putative (Leishmania donovani (strain BPK282A1)) (UniProt E9BSI1).
T1 sequence (whole entry): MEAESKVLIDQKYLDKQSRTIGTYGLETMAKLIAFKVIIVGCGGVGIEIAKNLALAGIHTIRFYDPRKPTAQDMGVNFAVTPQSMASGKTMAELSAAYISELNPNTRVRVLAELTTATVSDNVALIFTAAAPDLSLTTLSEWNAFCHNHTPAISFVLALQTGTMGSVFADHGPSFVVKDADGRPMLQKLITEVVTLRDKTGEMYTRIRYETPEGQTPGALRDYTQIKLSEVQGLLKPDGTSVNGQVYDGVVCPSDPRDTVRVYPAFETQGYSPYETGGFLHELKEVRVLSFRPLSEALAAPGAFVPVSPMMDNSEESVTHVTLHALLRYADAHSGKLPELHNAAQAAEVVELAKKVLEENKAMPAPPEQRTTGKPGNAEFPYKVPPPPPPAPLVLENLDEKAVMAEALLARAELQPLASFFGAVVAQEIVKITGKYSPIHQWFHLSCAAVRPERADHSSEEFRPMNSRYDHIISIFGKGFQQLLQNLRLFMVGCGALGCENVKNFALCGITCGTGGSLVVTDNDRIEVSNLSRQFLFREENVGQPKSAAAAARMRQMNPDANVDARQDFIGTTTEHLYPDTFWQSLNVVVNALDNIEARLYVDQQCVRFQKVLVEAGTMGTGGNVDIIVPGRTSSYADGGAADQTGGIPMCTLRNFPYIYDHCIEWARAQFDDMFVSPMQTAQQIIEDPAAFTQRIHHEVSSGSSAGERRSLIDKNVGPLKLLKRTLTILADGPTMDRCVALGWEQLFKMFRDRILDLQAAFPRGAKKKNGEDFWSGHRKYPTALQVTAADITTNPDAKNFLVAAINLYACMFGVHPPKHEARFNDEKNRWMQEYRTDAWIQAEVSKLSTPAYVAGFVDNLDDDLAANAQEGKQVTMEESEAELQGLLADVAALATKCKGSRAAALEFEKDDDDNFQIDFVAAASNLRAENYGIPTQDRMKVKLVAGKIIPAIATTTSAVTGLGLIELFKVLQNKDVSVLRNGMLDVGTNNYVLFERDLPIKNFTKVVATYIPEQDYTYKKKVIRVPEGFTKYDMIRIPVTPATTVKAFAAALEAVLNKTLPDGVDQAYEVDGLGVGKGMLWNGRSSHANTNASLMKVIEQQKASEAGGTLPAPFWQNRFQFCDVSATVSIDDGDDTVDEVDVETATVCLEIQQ
The experiment is described as follows: Leishmania donovani Ubiquitin Activating Enzyme (LdE1). It counts as functional. The settings on record: 30 µM.

The target in experiment [3] is AMP-activated protein kinase, AMPK (Homo sapiens) (UniProt P54646+O43741+P54619+Q9UGJ0+Q9Y478+Q13131+Q9UGI9). Put plainly: AMP-dependent Kinase enzyme assay. An in vitro enzyme assay that detects ADP turnover that is directly proportional to AMPK activity. This uses naive AMPK that is activated during the assay with MK-8722. Format: functional. The settings on record: 30 µM.

For experiment [4], the target named is Sialic acid-binding Ig-like lectin 9 (Homo sapiens) (UniProt Q9Y336). Put plainly: Hs-Siglec9 ALPHAscreen SOP 20170721. The settings on record: 10 µM. For orientation: Bead proximity is the source of the signal in Alpha formats.
The test system of the next experiment is Trypanosoma cruzi. Put plainly: Trypanosoma cruzi phosphomannomutase and mannose-1-phosphate guanylyltransferase assay. The settings on record: 10 µM. Format: functional.
Experiment [5] has as its target T2, Arginase-2, mitochondrial (Homo sapiens) (UniProt P78540).
T2 sequence (whole entry): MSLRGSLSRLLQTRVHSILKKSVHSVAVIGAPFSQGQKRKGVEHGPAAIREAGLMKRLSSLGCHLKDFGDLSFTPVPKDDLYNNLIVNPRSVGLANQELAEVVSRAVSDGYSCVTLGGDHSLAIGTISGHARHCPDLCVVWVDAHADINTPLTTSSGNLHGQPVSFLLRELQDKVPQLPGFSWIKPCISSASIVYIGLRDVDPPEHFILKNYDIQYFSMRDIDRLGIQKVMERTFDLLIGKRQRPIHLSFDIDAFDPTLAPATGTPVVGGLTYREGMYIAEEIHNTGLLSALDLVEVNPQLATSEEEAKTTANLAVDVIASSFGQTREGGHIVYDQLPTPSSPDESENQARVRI
Put plainly: in vitro enzyme assay to detect the production of urea directly proportional to the activity of Arginase II. Further: in the data most compounds retested in dose-response had high values. It counts as functional. The settings on record: 33.3 µM.

Experiment [6] deals with T3, Proteasome subunit beta (Trypanosoma cruzi) (UniProt O96673).
T3 sequence (whole entry): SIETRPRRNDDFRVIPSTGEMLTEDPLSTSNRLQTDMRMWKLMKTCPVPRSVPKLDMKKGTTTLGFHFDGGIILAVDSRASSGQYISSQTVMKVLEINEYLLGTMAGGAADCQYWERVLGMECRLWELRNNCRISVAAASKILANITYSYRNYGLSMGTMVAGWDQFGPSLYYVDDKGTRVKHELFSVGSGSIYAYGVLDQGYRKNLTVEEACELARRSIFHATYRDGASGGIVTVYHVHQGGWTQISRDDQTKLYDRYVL
Put plainly: Trypanosoma cruzi proteasome chymotrypsin-like activity (TcProtChymo) assay. Further: in the data most compounds retested in dose-response had high values. Format: functional. The settings on record: 9.37 µM.

The species entered for another experiment is Homo sapiens. The experiment is described as follows: To identify inhibition of the IFN signalling (Jak-Stat) pathway via expression of an eGFP reporter gene under the control of an IFN-stimulated response element (ISRE) containing MxA promoter. It counts as functional. The settings on record: 30 µM. (In a reporter assay the amount or activity of a reporter protein is the signal.)

The target in experiment [7] is T4, Tyrosyl-tRNA synthetase, putative (Trypanosoma cruzi (strain CL Brener)) (UniProt Q4DSP6).
T4 sequence (whole entry): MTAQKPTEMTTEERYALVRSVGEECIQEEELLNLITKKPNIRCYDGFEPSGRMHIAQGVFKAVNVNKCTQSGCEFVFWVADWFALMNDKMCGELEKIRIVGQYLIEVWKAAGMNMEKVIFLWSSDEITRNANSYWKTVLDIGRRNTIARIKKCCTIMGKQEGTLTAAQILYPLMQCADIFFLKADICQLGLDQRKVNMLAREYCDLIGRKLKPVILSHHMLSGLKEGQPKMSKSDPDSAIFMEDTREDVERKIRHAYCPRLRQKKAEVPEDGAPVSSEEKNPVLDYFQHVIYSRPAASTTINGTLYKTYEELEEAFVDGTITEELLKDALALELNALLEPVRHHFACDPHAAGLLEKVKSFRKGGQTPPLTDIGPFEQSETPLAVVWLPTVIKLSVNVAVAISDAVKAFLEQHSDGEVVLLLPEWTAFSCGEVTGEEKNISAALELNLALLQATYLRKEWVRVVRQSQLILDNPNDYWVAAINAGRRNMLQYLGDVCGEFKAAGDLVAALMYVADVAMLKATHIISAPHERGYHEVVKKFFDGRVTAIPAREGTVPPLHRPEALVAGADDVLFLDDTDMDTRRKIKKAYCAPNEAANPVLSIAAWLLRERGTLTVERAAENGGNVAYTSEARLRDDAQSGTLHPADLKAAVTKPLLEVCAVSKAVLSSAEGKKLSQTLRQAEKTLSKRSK
Put plainly: Trypanosoma cruzi tyrosyl tRNA synthetase (TcYRS) _High Tyrosine SOP. Further: in the data most compounds retested in dose-response had high values. It counts as functional. The settings on record: 30 µM.

In experiment [8] the target is T4, Tyrosyl-tRNA synthetase, putative (Trypanosoma cruzi (strain CL Brener)). The experiment is described as follows: Trypanosoma cruzi tyrosyl tRNA synthetase (TcYRS) SOP. Format: functional. The settings on record: 30 µM.
Experiment [9] concerns the target Chromo domain-containing protein 1 (Saccharomyces cerevisiae (strain ATCC 204508 / S288c) (Baker's yeast)) (UniProt P32657). The experiment is described as follows: ScCHD-1 Enzyme Inhibition Assay. Further: in the data most compounds retested in dose-response had high values. Format: functional. The settings on record: 30 µM.

Sialic acid-binding Ig-like lectin 9 (Homo sapiens), sequence (Q9Y336 whole entry): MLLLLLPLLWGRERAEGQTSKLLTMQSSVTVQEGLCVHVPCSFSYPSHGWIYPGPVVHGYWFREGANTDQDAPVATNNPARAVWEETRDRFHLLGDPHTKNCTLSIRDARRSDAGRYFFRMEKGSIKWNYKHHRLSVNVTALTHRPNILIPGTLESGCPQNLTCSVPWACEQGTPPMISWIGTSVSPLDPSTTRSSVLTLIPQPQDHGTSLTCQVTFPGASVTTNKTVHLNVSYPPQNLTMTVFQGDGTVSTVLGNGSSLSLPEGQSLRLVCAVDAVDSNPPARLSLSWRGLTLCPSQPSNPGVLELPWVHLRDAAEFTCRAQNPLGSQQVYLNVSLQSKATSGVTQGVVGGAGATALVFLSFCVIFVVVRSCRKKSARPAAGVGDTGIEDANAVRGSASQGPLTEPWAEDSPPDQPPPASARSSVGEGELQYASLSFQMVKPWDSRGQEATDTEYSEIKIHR
Chromo domain-containing protein 1 (Saccharomyces cerevisiae (strain ATCC 204508 / S288c) (Baker's yeast)), sequence (P32657 whole entry, the tested form may be a part): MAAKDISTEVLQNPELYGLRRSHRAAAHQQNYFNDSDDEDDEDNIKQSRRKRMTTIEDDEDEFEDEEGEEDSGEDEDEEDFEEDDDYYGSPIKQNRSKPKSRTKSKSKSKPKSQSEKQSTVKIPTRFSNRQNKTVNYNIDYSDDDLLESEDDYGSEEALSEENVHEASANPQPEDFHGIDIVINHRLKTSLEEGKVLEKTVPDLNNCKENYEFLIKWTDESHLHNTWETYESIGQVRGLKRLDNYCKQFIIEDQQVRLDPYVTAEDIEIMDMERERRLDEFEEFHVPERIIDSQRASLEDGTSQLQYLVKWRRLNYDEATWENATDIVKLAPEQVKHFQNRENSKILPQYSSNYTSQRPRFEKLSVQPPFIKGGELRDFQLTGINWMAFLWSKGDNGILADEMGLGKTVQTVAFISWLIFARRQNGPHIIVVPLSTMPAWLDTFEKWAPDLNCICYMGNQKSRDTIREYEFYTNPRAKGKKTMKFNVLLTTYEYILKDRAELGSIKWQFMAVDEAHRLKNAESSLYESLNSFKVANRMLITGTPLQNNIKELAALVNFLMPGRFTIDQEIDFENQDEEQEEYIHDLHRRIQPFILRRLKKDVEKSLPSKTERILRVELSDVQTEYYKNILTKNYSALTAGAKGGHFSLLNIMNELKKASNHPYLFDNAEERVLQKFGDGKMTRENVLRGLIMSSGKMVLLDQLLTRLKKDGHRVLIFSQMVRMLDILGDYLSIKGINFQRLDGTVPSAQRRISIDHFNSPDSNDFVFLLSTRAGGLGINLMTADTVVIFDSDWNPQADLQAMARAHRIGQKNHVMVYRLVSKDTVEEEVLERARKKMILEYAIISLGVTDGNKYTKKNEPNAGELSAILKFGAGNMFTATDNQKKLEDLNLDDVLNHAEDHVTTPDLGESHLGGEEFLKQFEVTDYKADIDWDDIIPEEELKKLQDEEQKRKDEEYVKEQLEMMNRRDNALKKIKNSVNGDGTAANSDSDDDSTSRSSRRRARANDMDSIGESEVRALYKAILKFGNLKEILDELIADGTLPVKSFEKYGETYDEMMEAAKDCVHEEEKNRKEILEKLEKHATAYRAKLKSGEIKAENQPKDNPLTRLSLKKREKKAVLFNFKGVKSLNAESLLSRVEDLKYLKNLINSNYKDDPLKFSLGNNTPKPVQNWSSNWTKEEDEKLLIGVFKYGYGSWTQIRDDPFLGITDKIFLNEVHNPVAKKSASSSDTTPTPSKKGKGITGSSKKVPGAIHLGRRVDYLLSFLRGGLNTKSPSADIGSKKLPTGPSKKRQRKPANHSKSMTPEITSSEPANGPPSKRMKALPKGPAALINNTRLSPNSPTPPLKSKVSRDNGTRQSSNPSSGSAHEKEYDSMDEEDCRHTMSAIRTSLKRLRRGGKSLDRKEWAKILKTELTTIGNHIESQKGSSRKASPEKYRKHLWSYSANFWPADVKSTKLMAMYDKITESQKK
Protein translocase subunit SecA (Escherichia coli (strain K12)), sequence (P10408 whole entry): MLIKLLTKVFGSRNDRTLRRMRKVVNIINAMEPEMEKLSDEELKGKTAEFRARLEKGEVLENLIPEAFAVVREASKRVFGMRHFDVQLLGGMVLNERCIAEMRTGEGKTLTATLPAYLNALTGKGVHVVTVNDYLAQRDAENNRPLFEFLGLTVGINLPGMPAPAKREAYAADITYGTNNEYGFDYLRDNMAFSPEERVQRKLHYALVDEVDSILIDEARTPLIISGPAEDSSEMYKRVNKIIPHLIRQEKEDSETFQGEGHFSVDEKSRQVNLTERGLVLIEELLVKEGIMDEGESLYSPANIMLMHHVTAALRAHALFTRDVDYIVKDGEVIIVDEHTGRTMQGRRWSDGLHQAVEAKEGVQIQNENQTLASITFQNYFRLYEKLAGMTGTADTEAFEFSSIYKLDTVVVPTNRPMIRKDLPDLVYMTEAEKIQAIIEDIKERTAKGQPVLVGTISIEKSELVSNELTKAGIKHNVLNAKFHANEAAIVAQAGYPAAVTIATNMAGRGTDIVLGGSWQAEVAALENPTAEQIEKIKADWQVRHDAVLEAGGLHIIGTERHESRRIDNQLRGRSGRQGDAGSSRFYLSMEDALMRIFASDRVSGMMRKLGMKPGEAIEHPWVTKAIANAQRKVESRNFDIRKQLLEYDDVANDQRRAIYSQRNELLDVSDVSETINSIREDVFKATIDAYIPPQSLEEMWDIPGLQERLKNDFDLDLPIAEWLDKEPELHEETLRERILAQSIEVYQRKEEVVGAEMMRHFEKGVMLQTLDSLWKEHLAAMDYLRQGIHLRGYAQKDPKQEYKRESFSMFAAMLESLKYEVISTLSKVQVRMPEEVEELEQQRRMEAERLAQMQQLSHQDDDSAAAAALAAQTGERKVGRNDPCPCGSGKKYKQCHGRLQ

For `CN(C)S(=O)(=O)c1ccc(CN2CCCC2c2ccc[nH]2)o1` (stereo not drawn), the Percent Effect in [1] is -6.1%; in experiment [2], -13.2%; in experiment [3], -1.76%; in experiment [4], -2.17%; in the experiment with Trypanosoma cruzi it was -2.52%; in experiment [5] it was -0.719%. Moreover, the Percent Effect in experiment [6] was -2.79%; in the experiment filed under Homo sapiens it was -1.99%; in [7], 4.43%; in [8], -6.17%; in experiment [9], 5.79%.
For `COc1c(C2CCCN2C(=O)c2ccnc(N(C)C)c2)c(C)nn1C` (stereo not drawn), the Percent Effect in experiment [1] was -4.71%; in [2], 5.2%; in experiment [3], 4.01%; in [4], 13.2%; in the experiment with Trypanosoma cruzi, -4.21%; in experiment [5], 2.74%. In addition, the Percent Effect in experiment [6] is 5.58%; in the experiment filed under Homo sapiens, 14%; in [7] it was 4.76%; in experiment [8] it was 7.06%; in experiment [9], -20%.
As for `COc1ccccc1OCc1cc(C(=O)N2C[C@H](O)[C@@H](N(C)C)C2)n[nH]1`, the Percent Effect was -3.86% in experiment [1]; 6.94% in [2]; 0.606% in experiment [3]; -3.31% in [4]; -1.46% in the experiment on Trypanosoma cruzi; 0.442% in [5]. For the same compound, the Percent Effect is 11.9% in experiment [6]; 9.72% in the experiment listed under Homo sapiens; 2.1% in experiment [7]; 2.56% in [8]; -2.07% in experiment [9].
For the compound `Cn1ccc(NC(=O)Cc2cccc(F)c2)n1`, the Percent Effect in [1] is -2.82%; in experiment [2], 5.41%; in experiment [3] it was 2.46%; in [4] it was -6.52%; with Trypanosoma cruzi it was 3.71%; in experiment [5], -3.33%. Besides, the Percent Effect in [6] was 12.3%; in the experiment filed under Homo sapiens it was 15%; in [7], 12.9%; in [8], 13.4%; in experiment [9], 113%.
Take `CCOc1nnc(CN(C)CC2CCCN2c2cccnn2)s1` (stereo not drawn): the Percent Effect in experiment [1] was -2.36%; in experiment [2] it was 7.89%; in [3], -1.61%; in experiment [4], -2.87%; in the experiment with Trypanosoma cruzi it was 3.41%; in [5], -8.28%. For the same compound, the Percent Effect in experiment [6] was 20.2%; in the experiment listed under Homo sapiens it was -2.35%; in experiment [7] it was 3.19%; in [8] it was 10.4%; in experiment [9] it was -4.84%.
`COc1cccc(C(=O)N2CCCC(c3cc(C)[nH]n3)C2)c1OC` (stereo not drawn): the Percent Effect is -3.02% in [1]; 10.8% in experiment [2]; -3.74% in [3]; -1.79% in experiment [4]; 8.4% in the experiment on Trypanosoma cruzi; -2.81% in experiment [5]. Further, the Percent Effect in experiment [6] is 11.7%; in the experiment listed under Homo sapiens, 17.4%; in [7], 4.43%; in experiment [8] it was 16.1%; in experiment [9], -5.21%.
For `Cc1cc(C(=O)N2CCc3ncc(CN4CCOCC4)n3CC2)no1`, the Percent Effect in [1] is -4.01%; in [2], 0%; in experiment [3], 1.62%; in experiment [4], 0.585%; with Trypanosoma cruzi, 0.0978%; in experiment [5], -15.6%. The Percent Effect in experiment [6] is -3.51%; in the experiment listed under Homo sapiens, -3.46%; in experiment [7] it was -3.24%; in experiment [8], -5.13%; in experiment [9], 8.28%.
`CCn1cc(Br)c(C(=O)NCc2cnn(C)c2)n1`: the Percent Effect in [1] is -1.67%; in experiment [2], 13%; in experiment [3] it was -0.504%; in experiment [4], 11.9%; in the experiment on Trypanosoma cruzi, 6.79%; in [5] it was -6.9%. The Percent Effect worked out at 13% in [6]; 1.3% in the experiment filed under Homo sapiens; 8.6% in experiment [7]; 21% in experiment [8]; 18.8% in experiment [9].
